High-throughput results deposited in PubChem by several laboratories.
Rows were chosen to be rich in hits. Some 2% of all compounds tested hit in one or more screens of this group.
HGIII-sPLA2 inh: Blocks human group III sPLA2 activity; Q9NZ20; QFRET BODIPY PC-A2 liposome hydrolysis, fluorescence; inhibition, % at 12.2 µM; 370,000 tested, 0.56% active;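 active means inhibition above mean plus 3 SD of compounds lying within the high and low control bounds, cut at about 19% in these data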;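 further: 0% = median of test compound wells and 100% = no enzyme DMSO wells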
Target sequence (Q9NZ20 whole entry, looked up): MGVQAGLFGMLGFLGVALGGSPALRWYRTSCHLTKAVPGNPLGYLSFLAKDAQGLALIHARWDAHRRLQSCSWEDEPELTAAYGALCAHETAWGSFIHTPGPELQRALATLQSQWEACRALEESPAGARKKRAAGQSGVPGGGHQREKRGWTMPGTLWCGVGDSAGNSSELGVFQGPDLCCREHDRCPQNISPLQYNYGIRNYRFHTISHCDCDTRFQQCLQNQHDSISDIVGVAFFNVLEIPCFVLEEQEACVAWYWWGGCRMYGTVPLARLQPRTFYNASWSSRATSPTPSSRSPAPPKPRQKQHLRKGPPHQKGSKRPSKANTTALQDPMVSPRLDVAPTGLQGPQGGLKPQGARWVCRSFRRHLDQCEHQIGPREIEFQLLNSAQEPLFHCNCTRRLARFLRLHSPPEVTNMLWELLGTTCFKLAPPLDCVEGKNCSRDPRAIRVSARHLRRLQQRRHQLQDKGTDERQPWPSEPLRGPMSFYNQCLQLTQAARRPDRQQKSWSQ
Neddyl block: blocks human cullin neddylation; AID 651699; 360,000 tested, 0.58% active; inhibition, % at 25 µM; TR-FRET cullin neddylation, biochemical; in the data active means inhibition above about 36%
ARNT-TACC3 inh: disrupts binding between human ARNT and TACC3 | AID 623870 | 390,000 tested, 0.66% active | inhibition, % at 9.99 µM | Q9Y6A5 | AlphaScreen His-ARNT PAS-B/GST-TACC3 binding, luminescence; TACC3 fragment carries E629A point mutation;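 active means mean inhibition of replicates at least 50% and at least half of replicates each reaching 50%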;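 further: 0% = complete ARNT plus TACC3 wells and 100% = ARNT alone without TACC3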
NadD inh: inhibitors of Staphylococcus aureus NadD; inhibition, % at 20 µM; AID 602399; 360,000 tested, 0.78% active; purified NadD enzyme, colorimetric absorbance read-out; in the data active means inhibition above about 26%
DAGLB inh: blocks human DAGLB lipase activity; HEK293T DAGLB membrane lysate, EnzChek fluorogenic substrate; inhibition, % at 5.17 µM; 340,000 tested, 0.059% active; in the data active means inhibition above about 34%;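 further: 0% = enzyme with vehicle and 100% = wells lacking enzyme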
The depositor's hits bear a star; x = no result shown.

SMILES | HGIII-sPLA2 inh | Neddyl block | ARNT-TACC3 inh | NadD inh | DAGLB inh
COc1ccc(CN2C(=O)c3cccnc3C2=O)cc1S(=O)(=O)NC1CCCCC1 | 1 | -33 | 38 | 5 | -3
NC(=O)[C@@H]1[C@H]2C(=O)O[C@H](c3ccccc3)[C@H](c3ccccc3)N2[C@H](c2ccc(O)cc2)[C@@]12C(=O)Nc1ccc(C#CC3(O)CCCCCC3)cc12 | x | x | 7 | x | x
NC(=O)NC(=O)CC1S/C(=N/N=C2\CSC(=O)N2)NC1=O (configuration not stated) | 0 | 3 | 53* | -3 | -6
O=C(NCC[C@@H]1CC[C@H](NS(=O)(=O)c2cccc(F)c2)[C@@H](CO)O1)C1CCCC1 | x | x | -2 | x | x
CC(=O)N1[C@H](C(=O)N2CCc3ccccc3C2)[C@@H](CO)[C@@H]2Cn3c(ccc(-c4cccnc4)c3=O)[C@@H]21 | x | x | 9 | x | x
CN1C(=O)c2cc(NC(=O)c3ccc(F)cc3)ccc2OC[C@H]2O[C@H](CC(=O)NCC3CCCCC3)CC[C@@H]21 | x | x | -15 | x | x
CCCNC(=O)c1ccc(N2CCC3(CC2)CC(c2cccc(Br)c2)=NO3)c(NC(=O)c2cccc(C)c2)c1 | -3 | -110 | -3 | 12 | -1
Fc1cccc(/C=N/Nc2ncnc3nc[nH]c23)c1 | -5 | -19 | 47* | 4 | 4
O=C(COC(=O)c1cccc(O)c1)Nc1nnc(-c2ccccc2)o1 | -2 | 3 | 60* | 7 | 2
CC(C)NC(=O)N(C)C[C@H]1OCCCC[C@@H](C)Oc2ccc(NC(=O)CCC(F)(F)F)cc2C(=O)N([C@@H](C)CO)C[C@H]1C | x | x | -4 | x | x
Cc1c(CCC(=O)NCCCn2ccnc2)c(=O)oc2cc3occ(C(C)(C)C)c3cc12 | -18 | 41* | 7 | 1 | 1
Cc1nc(S/C(=C\c2ccc(-c3ccc(C(=O)O)c(Cl)c3)o2)C(=O)O)n[nH]1 | -15 | -9 | 11 | -5 | 2
CNc1cccnc1C=NNC(N)=S | 6 | 47* | x | 4 | -4
CCCNC(=O)C[C@@H]1CC[C@H]2[C@@H](COc3ccc(NS(=O)(=O)c4ccccc4C)cc3C(=O)N2C)O1 | x | x | -4 | x | x
C#CCOCCOCCOCCNc1nc(N2CCN(C(=O)[C@H](Cc3ccc(O)cc3)n3cc([C@@H](N)C(C)CC)nn3)CC2)nc(N2CCN(C(=O)[C@H](CCCCN)n3cc([C@@H](N)CO)nn3)CC2)n1 (some centres not stated) | x | -14 | 46* | -11 | 0
COC(=O)c1ccc(CNCC(=O)Nc2ccc(C(=O)OC)cc2)cc1 | -4 | 10 | x | -3 | -2
Nc1c(C(=O)Nc2ccc(Cl)cc2)oc2ccccc12 | 12 | 44* | 1 | -5 | -3
CCOC(=O)C1=C(C)NC(C)=C(C(=O)OCC)C1C(=O)OCC(=O)NCc1ccc(F)cc1 | -18 | 47* | -3 | -4 | -4
CO[C@H]1CN(C)C(=O)c2ccc(NC(=O)Nc3cccc(Cl)c3)cc2OC[C@H](C)NC[C@@H]1C | x | x | 20 | x | x
Cc1cc(C)n2nc(-c3cnn(C)c3C(F)(F)F)c(Cl)c2n1 | 3 | 21 | -1 | 2 | -1
O=c1c2c([N+](=O)[O-])cc([N+](=O)[O-])cc2sn1Cc1ccccc1 | 5 | -55 | 12 | 16 | 7
Cc1nc(Nc2ccncc2)c2oc3ccccc3c2n1 | 5 | 31 | 7 | 0 | 1
COc1ccc(-c2ccc([C@H]3[C@H](C#N)N(C(=O)NC4CCCC4)[C@H]3CO)cc2)cc1 | x | x | -5 | x | x
O=C(NCC[C@@H]1CC[C@@H](NC(=O)c2cnccn2)[C@H](CO)O1)Nc1ccc(Cl)cc1 | x | x | 2 | x | x
Cc1noc(C)c1S(=O)(=O)N(C)C[C@H]1OCCCC[C@H](C)Oc2ccc(NC(=O)NC3CCCCC3)cc2C(=O)N([C@@H](C)CO)C[C@@H]1C | x | x | -18 | x | x
SMILES | HGIII-sPLA2 inh | Neddyl block | ARNT-TACC3 inh | NadD inh | DAGLB inh
CN(C)c1ccc2cc(S(=O)(=O)O)cc(O)c2c1 | 10 | x | 36* | 2 | 4
O=C(O)c1ccc(-c2ccc(-c3ccccc3)cc2)s1 | x | 51* | 6 | 13 | 2
Cc1[nH]n(-c2ccccc2)c(=O)c1N=Nc1ccc2c(c1)OCCO2 | 5 | -35 | 8 | -10 | 4
CC(C)(C)C1=Nn2c(nnc2-c2ccccc2F)SC1 | x | 8 | -10 | -3 | -1
COc1ccc(S(=O)(=O)N[C@@H]2CC[C@@H](CC(=O)N3CCc4ccccc4C3)O[C@@H]2CO)cc1 | x | x | -30 | x | x
C=CCn1c(SCC(=O)NCCCC)nc2scc(-c3ccco3)c2c1=O | -11 | -5 | -9 | 38* | 3
Oc1ccc2ccccc2c1C=NC12CN3CCN(CN(C3)C1)C2 | -3 | -15 | 67* | 3 | 2
COc1cccc(-c2ccc3c(c2)[C@H]2[C@H](CCN2C(=O)c2cccc(F)c2)[C@H](CO)N3)c1 | x | x | -2 | x | x
Cc1cc(C(=O)N/N=C/c2cc(Cl)cc([N+](=O)[O-])c2O)c2ccccc2n1 | -3 | -54 | 76* | 10 | 16
CC1(C)Cc2ccccc2C(NNC(=O)c2ccccn2)=N1 | -4 | -1 | 66* | 0 | 1
O=C(NCCC1=CCCCC1)c1c(O)nc2ccccn2c1=O | 4 | 37 | -50 | 8 | 2
Nc1ccc2c(S(=O)(=O)O)cccc2c1S(=O)(=O)O | 8 | 55* | -1 | 2 | 2
S=C(N/N=C/c1ccc(Cl)cc1)N1CCOCC1 | 12 | -7 | 61* | 5 | -2
COc1ccc(NC(=O)N2c3ccc(OC)cc3C(C)=CC2(C)C)cc1 | 2 | 45* | 42 | -1 | 1
O=C(CNC(=O)c1ccncc1)N/N=C/c1cc(Br)ccc1O | 15 | 14 | 46* | 4 | 2
COCCNC(=O)CSc1nc(-c2ccc(OC)c(OC)c2)cc(C(F)(F)F)n1 | 2 | 40* | -4 | -3 | 2
Cc1ccc(C(C[N+](=O)[O-])c2c(-c3ccccc3O)[nH][nH]c2=O)cc1 (configuration not stated) | -18 | 40* | 17 | 6 | 5
COc1cc2c3nnc(-c4ccc(F)cc4)c-3cn(Cc3ccc(C)cc3)c2cc1OC | -2 | 38* | 1 | 22 | 5
CN(C)/C=C1\C(=O)NN=C1c1ccccc1 | 6 | 4 | 28* | 0 | 2
COC(=O)CCC(=O)OC1(C)C(=O)C=C2C=C(C3CC3)N(CCc3ccccn3)C=C2C1=O (configuration not stated) | -3 | -2 | 11* | 2 | 1
CN1c2ccc(C#Cc3cccnc3)cc2[C@@H]2[C@@H](CCN2C(=O)c2cccc(F)c2)[C@H]1CO | x | x | 3 | x | x
CO[C@H]1CN(C)C(=O)c2cc(NC(=O)c3nc4ccccc4s3)ccc2OC[C@H](C)N(Cc2cncnc2)C[C@@H]1C | x | x | -4 | x | x
O=C(COc1ccc2ccc(=O)oc2c1)Nc1ccc(N2CCCCC2)cc1 | 4 | 61* | 2 | 8 | 0
COc1ccc(NC(=O)CSc2nc3ccc(Nc4nc(N5CCOCC5)nc(N5CCOCC5)n4)cc3s2)cc1 | 2 | 4 | -4 | 12 | -1
COc1ccccc1/C=C/C=N/n1c(-c2ccccn2)n[nH]c1=S | 2 | 2 | 65* | 25 | 0
